In PubChem BioAssay AID1159580 (chemical genetic matrix, 2015):
In all, about 5,500 compounds went through this assay and about 2,000 (36%) were called active. Not shown: some 18% with an inconclusive outcome. No stated cut-off is given here; in the data, active means normalized growth mostly below about 0.91 (no sharp cut-off); inconclusive means no clear call, values can overlap the other calls; inactive means mostly above about 0.92. Some of the results follow.

Assay: chemical genetic growth profiling, strain panel (AID 1159580);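 further: tested at 20 µM; growth read once vehicle control cultures reached saturation at 30 °C; 1 = growth at the plate median or of vehicle wells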
Details: S. cerevisiae deletion strains, growth OD

Measured: normalized growth

CC(C)NC[C@H](O)COc1cccc2[nH]ccc12
inactive: locus YAL013W, strain DEP1, stronger effect = lower value 0.999 | locus YAL040C, strain CLN3, stronger effect = lower value 0.984 | locus YCL061C, strain MRC1 (second series), stronger effect = lower value 1.01 | locus YDR363W, strain ESC2, stronger effect = lower value 0.994 | locus YER002W, strain NOP16, stronger effect = lower value 0.969 | locus YNL153C, strain GIM3, stronger effect = lower value 1.01 | locus YNL175C, strain NOP13, stronger effect = lower value 1.01 | locus YNL197C, strain WHI3, stronger effect = lower value 1.01 | locus YNL224C, strain SQS1, stronger effect = lower value 1.01 | locus YNL322C, strain KRE1, stronger effect = lower value 0.999 | locus YOR083W, strain WHI5 (second series), stronger effect = lower value 1.05 | locus YPL241C, strain CIN2, stronger effect = lower value 1

O=C(Oc1cccc2[nH]ccc12)c1ccc(C(F)(F)F)cc1
inactive: locus YAR019C, strain CDC15, stronger effect = lower value 0.968 | locus YBL105C, strain PKC1, stronger effect = lower value 0.97 | locus YBR135W, strain CKS1, stronger effect = lower value 0.974 | locus YBR136W, strain MEC1, stronger effect = lower value 0.968 | locus YBR160W, strain CDC28, stronger effect = lower value 0.974 | locus YDL017W, strain CDC7, stronger effect = lower value 0.965 | locus YDL028C, strain MPS1, stronger effect = lower value 0.974 | locus YDL101C, strain DUN1, stronger effect = lower value 0.984 | locus YDL108W, strain KIN28, stronger effect = lower value 0.971 | locus YDL132W, strain cdc53, stronger effect = lower value 0.973 | locus YDL214C, strain PRR2, stronger effect = lower value 0.82 | locus YDR052C, strain DBF4, stronger effect = lower value 0.972 | locus YDR054C, strain cdc34, stronger effect = lower value 0.961 | locus YDR226W, strain ADK1, stronger effect = lower value 0.956 | locus YDR477W, strain SNF1, stronger effect = lower value 0.814 | locus YER123W, strain YCK3, stronger effect = lower value 0.702 | locus YER133W, strain GLC7, stronger effect = lower value 0.775 | locus YFL009W, strain cdc4, stronger effect = lower value 0.966 | locus YFL029C, strain CAK1, stronger effect = lower value 0.968 | locus YFR003C, strain YPI1, stronger effect = lower value 0.966 | locus YFR019W, strain FAB1, stronger effect = lower value 0.855 | locus YFR028C, strain CDC14, stronger effect = lower value 0.955 | locus YGR040W, strain KSS1, stronger effect = lower value 0.805 | locus YGR052W, strain FMP48, stronger effect = lower value 0.763 | locus YGR092W, strain DBF2, stronger effect = lower value 0.634 | locus YHR079C, strain IRE1, stronger effect = lower value 0.607 | locus YHR082C, strain KSP1, stronger effect = lower value 0.857 | locus YHR205W, strain SCH9, stronger effect = lower value 0.862 | locus YIL147C, strain SLN1, stronger effect = lower value 0.962 | locus YJL095W, strain BCK1, stronger effect = lower value 0.645 | locus YJL128C, strain PBS2, stronger effect = lower value 0.933 | locus YJL157C, strain FAR1, stronger effect = lower value 0.807 | locus YJR016C, strain ILV3, stronger effect = lower value 0.966 | locus YJR066W, strain TOR1 (second series), stronger effect = lower value 0.699 | locus YJR066W, strain TOR1, stronger effect = lower value 0.679 | locus YKL067W, strain YNK1, stronger effect = lower value 0.827 | locus YKL101W, strain HSL1, stronger effect = lower value 0.788 | locus YKL193C, strain SDS22, stronger effect = lower value 0.964 | locus YKL203C, strain TOR2, stronger effect = lower value 0.831 | locus YLR133W, strain CKI1, stronger effect = lower value 0.822 | locus YLR403W, strain SFP1, stronger effect = lower value 0.831 | locus YML070W, strain DAK1, stronger effect = lower value 0.791 | locus YMR001C, strain CDC5, stronger effect = lower value 0.964 | locus YMR205C, strain PFK2 (second series), stronger effect = lower value 0.862 | locus YMR277W, strain FCP1, stronger effect = lower value 0.96 | locus YNL006W, strain LST8, stronger effect = lower value 0.969 | locus YNL020C, strain ARK1, stronger effect = lower value 0.763 | locus YNL161W, strain CBK1, stronger effect = lower value 0.987 | locus YNL183C, strain NPR1, stronger effect = lower value 0.769 | locus YNL207W, strain RIO2, stronger effect = lower value 0.97 | locus YNL222W, strain SSU72, stronger effect = lower value 0.976 | locus YNL307C, strain MCK1 (second series), stronger effect = lower value 0.859 | locus YOL078W, strain AVO1, stronger effect = lower value 0.978 | locus YOL136C, strain PFK27, stronger effect = lower value 0.815 | locus YOR119C, strain RIO1, stronger effect = lower value 0.887 | locus YOR231W, strain MKK1, stronger effect = lower value 0.755 | locus YOR329C, strain SCD5, stronger effect = lower value 0.97 | locus YPL031C, strain PHO85, stronger effect = lower value 0.809 | locus YPL153C, strain RAD53, stronger effect = lower value 0.757 | locus YPL204W, strain HRR25, stronger effect = lower value 0.778 | locus YPL209C, strain IPL1, stronger effect = lower value 0.965 | locus YPR025C, strain CCL1, stronger effect = lower value 0.975 | locus YPR106W, strain ISR1, stronger effect = lower value 0.972 | locus YPR111W, strain DBF20, stronger effect = lower value 0.937 | strain NNK1, stronger effect = lower value 0.961 | strain TSCII, stronger effect = lower value 0.967
active: locus YHR030C, strain SLT2, stronger effect = lower value 0.454 | locus YKL048C, strain ELM1, stronger effect = lower value 0.786 | locus YLR113W, strain HOG1, stronger effect = lower value 0.754 | locus YOR061W, strain CKA2, stronger effect = lower value 0.603 | locus YPL256C, strain CLN2, stronger effect = lower value 0.75
